Screens as filed in PubChem BioAssay.
DT40 TDP1 no CPT = qHTS for Inhibitors of human tyrosyl-DNA phosphodiesterase 1 (TDP1): qHTS in cells in absence of CPT; AID 686978, 2013; DT40 Tdp1-/- hTDP1 cells, no CPT, ATP luminescence, 48 h; Potency, µM (highest dose often 46.2 µM), usual class: inhibitors; hit rate 15% among 420,000; also: nearly all actives have a fitted effect of over 55% in size
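Growth of hTDP1-complemented DT40 Tdp1-knockout cells is measured by ATP luminescence after at least 48 hr compound exposure at 37 °C, with DMSO substituting for the 20 nM CPT used in the parallel screen.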
DT40 TDP1 CPT = qHTS for Inhibitors of human tyrosyl-DNA phosphodiesterase 1 (TDP1): qHTS in cells in presence of CPT | chicken DT40 Tdp1-/-;hTDP1 cells + 20 nM CPT, ATP luminescence, 48 h | Potency, µM (doses to about 46.2 µM), actives largely listed as inhibitors | hit rate 12% among 420,000; also: nearly all actives have a fitted effect of over 55% in size
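Chicken DT40 Tdp1-/- cells stably complemented with human TDP1 were seeded at 400 cells/well in medium containing 20 nM camptothecin, exposed to pin-transferred compounds, and grown at 37 °C for at least 48 hr. Viability was read as ATP luminescence.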
HT1080 IDH1KD tx = qHTS for induction of synthetic lethality in tumor cells producing 2HG: qHTS for the HT-1080-IDH1KD cell line; hit rate 2% among 360,000; HT-1080 IDH1 knockdown viability, ATP luminescence, 48 h; Potency, µM (top dose mostly 46.1 µM), actives largely listed as cytotoxic; AID 686971, 2013
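Viability of IDH1-knockdown HT-1080 fibrosarcoma cells was assessed by CellTiter-Glo after 48 h at 37 °C with titrated compound; concentration-effect curves were classified by fit quality and response size.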
HepG2 viability = qHTS for Inhibitors of TGF-b: Cytotox Counterscreen; HepG2 CAGA-GFP viability, ATP luminescence, 18 h; Potency, µM (top dose mostly 46.1 µM), hits mostly cytotoxic; hit rate 0.76% among 410,000; AID 588856, 2011
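CellTiter-Glo luminescence gave cytotoxicity after 18 hours at 37 degrees C. The cells were HepG2 CAGA-GFP in 1% FBS DMEM, stimulated with 500 pg/mL TGF-beta after compound addition. %Activity was normalised to no-cell wells (complete cell-killing) and DMSO (no toxicity), and curves were fitted and classified.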
TGFb inhibitor = qHTS for Inhibitors of TGF-b. HepG2 CAGA-GFP TGF-b/SMAD3 reporter, GFP fluorescence, 18 h; TGF-beta stimulated, 500 pg/mL final. Potency, µM (series often up to 46.1 µM), most hits filed as inhibitors. hit rate 1.2% among 410,000; also: nearly all actives have a fitted effect of over 65% in size
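HEPG2 CAGA-GFP reporter cells (1000/well, DMEM with 1% FBS) received compounds, then recombinant TGF-beta at 500 pg/mL final for 18 hours at 37 degrees C. Per-cell GFP summed per well was normalised to unstimulated and stimulated DMSO controls before curve fitting.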
HT1080NT lethal = qHTS for induction of synthetic lethality in tumor cells producing 2HG: qHTS for the HT-1080-NT fibrosarcoma cell line; HT-1080-NT fibrosarcoma viability, CellTiter-Glo ATP luminescence, 48 h; Potency, µM (doses to about 46.1 µM), most hits filed as cytotoxic; hit rate 1.6% among 360,000;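 also: NT is the 2HG producing partner of a matched IDH1 knockdown line; nearly all actives have a fitted effect of over 55% in size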
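Luminescent CellTiter-Glo readout after 48 hours of compound exposure at 37 degrees C defined viability of HT-1080-NT cells. Activity was normalized to DMSO wells and cell-free media wells; concentration-response curves were fitted and assigned curve classes.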
A number is an active result; – = inactive; ? = inconclusive; · = not tested or not shown. Sampled rows, rich in hits. Any-hit rate of the full collection: about 17%. Calls follow the shape of the dose curve; as a rule, active = well fitted curve in the direction sought with a large enough effect; inconclusive = small, poorly fitted or top-dose-only effect, or another doubt; inactive = no such curve, though single readings can be large; an effect the other way counts as inactive or inconclusive.

SMILES	DT40 TDP1 no CPT	DT40 TDP1 CPT	HT1080 IDH1KD tx	HepG2 viability	TGFb inhibitor	HT1080NT lethal
C=CCCC(=O)N1C[C@H]2CON(C)[C@H]2C[C@H]1c1cccc(Oc2ccccc2)c1	?	?	–	–	–	–
Cc1ccc(OCCn2c(C3CC(=O)N(Cc4ccc(F)cc4)C3)nc3ccccc32)c(C)c1 (stereo not drawn)	21µM	26µM	·	18µM	?	·
c1ccc(CNc2nc(NCc3cccs3)nc3ccsc23)cc1	11.6µM	18.4µM	?	–	?	?
COc1ccc(S(=O)(=O)Nc2ccc3c(c2)C(=O)N([C@H](C)CO)C[C@H](C)[C@@H](CN(C)S(=O)(=O)c2ccc(OC)cc2)O3)cc1	?	?	–	–	?	–
Cc1ccccc1CNC(=O)COc1ccccc1	–	–	–	–	–	–
O=C1c2cccc(OCC(=O)N3N=C(c4cccs4)CC3c3ccc(F)cc3)c2CCN1Cc1cccnc1 (stereo not drawn)	10µM	9.2µM	–	–	?	–
CC(C)(C)n1ncc2c(=O)n(Cc3cccc(Oc4ccccc4)c3)cnc21	·	·	·	–	–	·
CCC(C)[C@H]1CNC(=S)N1CCC12CC3CC(CC(C3)C1)C2 (stereo partly drawn)	15µM	16µM	–	–	–	–
CCC1(C)Cc2c(sc3nc(SC)n(Cc4ccccc4)c(=O)c23)CO1 (stereo not drawn)	13µM	13µM	–	–	–	–
COc1ccc(NS(=O)(=O)c2cccc(C(=O)NCC(c3ccc(OC)cc3)N3CCCCC3)c2)cc1 (stereo not drawn)	–	?	–	–	–	–
Cc1ccc(SCCC(=O)N(C)CC(=O)Nc2c(C)cccc2C)cc1	–	–	–	–	–	–
CC(=O)Nc1cccc(-c2csc(Nc3ccccn3)n2)c1	?	?	–	–	?	?
CC(C)c1ccc(NC(=O)COC(=O)c2cc(=O)[nH]c3ccccc23)cc1	–	–	–	–	–	–
O=C(Oc1c(CN2CCOCC2)cc(Cl)c2cccnc12)c1ccccc1Cl	2.9µM	2.3µM	6.5µM	3.5µM	?	?
CCCCN1C(=O)C(=O)c2cc(Cl)ccc21	0.82µM	1.03µM	20.6µM	–	12.6µM	25.9µM
Cc1cccc(CSc2ncc(Cl)c(C(=O)Nc3sc4c(c3C#N)CCCC4)n2)c1	5.8µM	23µM	·	–	–	·
CN(C(=O)c1ccc(Cl)cc1)c1ccc(OCC(=O)Nc2cc(C(=O)O)ccc2Cl)cc1	–	–	–	–	–	–
COc1cc(/C=C2/SC(=O)NC2=O)ccc1OCc1ccccc1	?	–	?	–	?	23µM
CC(=O)N1c2ccc(S(=O)(=O)N3CCC(C(=O)N4CCN(c5ccc(Cl)cc5)CC4)CC3)cc2CC1C (stereo not drawn)	5.2µM	16µM	–	–	?	–
OC(c1cc(Cl)cc(Cl)c1)c1ncc(-c2cccc(F)c2)[nH]1 (stereo not drawn)	16.4µM	?	?	–	?	?
COc1ccc(-c2noc(-c3cccnc3NCc3ccco3)n2)cc1	?	–	·	–	–	·
COc1ccc(-c2nc(CN3CCCCC3c3nccn3C)c(C)o2)c(C)c1C (stereo not drawn)	?	–	?	–	20µM	?
COC(=O)CN(c1cc(Cl)ccc1OC)S(=O)(=O)c1ccc(C)cc1	18µM	?	16µM	–	–	18µM
COC(=O)NCC(c1ccc2c(c1)OCO2)N1CCN(c2ccc(OC)cc2)CC1 (stereo not drawn)	?	?	–	–	–	–
CC1CC(C)CN(C(=O)c2nn(C)c3c2CS(=O)(=O)c2ccccc2-3)C1 (stereo not drawn)	–	–	–	–	–	–
SMILES	DT40 TDP1 no CPT	DT40 TDP1 CPT	HT1080 IDH1KD tx	HepG2 viability	TGFb inhibitor	HT1080NT lethal
NS(=O)(=O)c1ccc2nc(NC(=O)Nc3ccc(F)cc3)sc2c1	?	–	?	–	–	–
c1ccc(-n2nnc3ccccc32)cc1	–	–	–	–	–	–
COc1cc(/C=N\N=C2/SC(CC(=O)O)C(=O)N2c2ccc(O)cc2)ccc1O (stereo not drawn)	–	–	–	–	–	–
CCOc1ccc(S(=O)(=O)Nc2ccc3c(c2)CCCN3C(=O)c2cccs2)cc1	–	?	·	–	–	·
Cc1cc(-n2cnnn2)cc(C)c1S(=O)(=O)NCCOc1ccccc1	–	–	–	–	–	–
Cc1ccc(CN2C(=O)C(CC(C)C)Nc3ncnc(N4CCOCC4)c32)cc1 (stereo not drawn)	–	–	–	–	?	–
Cc1cccc(N2C(=O)/C(=C/c3cccnc3)SC2=S)c1	–	?	–	–	–	–
COc1cc(F)ccc1-c1cc(C(=O)Nc2cc(OC)c(OC)c(OC)c2)[nH]n1	?	?	–	–	–	–
Cc1ccc(/C=C2/SC(=S)N(CCCC(=O)Nc3ccc(O)cc3)C2=O)cc1	23.1µM	?	20.6µM	–	?	16.4µM
CCc1ccc(C(=O)C(C)OC(=O)c2nn(C)c(=O)c3ccccc23)cc1 (stereo not drawn)	–	–	–	–	–	–
CCOC(=O)c1ccc(N2CCN(c3cc(C)ccc3C)CC2)c(NC(=O)Nc2ccc(CC)cc2)c1	?	?	·	–	–	·
Cc1ccc(-n2nc(C(=O)N(C)Cc3ccccc3)c3c4ccccc4n(C)c3c2=O)cc1	9.2µM	23.1µM	·	–	?	·
COc1ccc(Cn2cc(CN3CC(N4CCN(Cc5ccccc5F)CC4)CS3(=O)=O)nn2)cc1 (stereo not drawn)	21µM	?	23µM	·	·	–
CN1CCN(C(CNC(=O)c2c(F)cccc2F)c2ccc3c(c2)OCO3)CC1 (stereo not drawn)	–	–	·	–	–	·
CCc1ccn2cc(-c3cc(-c4ccccc4)no3)nc2c1	18.4µM	?	?	10µM	?	?
Cc1ccc(NC(=O)c2cccc3c2C(=O)N(C2CCCCC2)C3)cc1	21µM	?	?	–	–	?
O=C(c1ccccc1)N1CCC(=O)N(C(CO)Cc2ccccc2)CC1 (stereo not drawn)	–	–	–	–	–	–
O=C(O)CNC(=O)CC1S/C(=N/N=C2\CSC(=O)N2)NC1=O (stereo not drawn)	–	–	–	–	–	–
COc1ccc(CNC(=O)c2cccc(-n3cnc4cccnc43)c2C)cc1	–	–	·	–	–	·
C(=N\Nc1nc(Nc2ccccc2)nc(Nc2ccccc2)n1)/c1ccncc1	–	?	–	13µM	?	–
COc1cccc(CSc2nccn2C)c1	–	–	–	–	–	–
